Measurements published in PubChem BioAssay (NCATS).
“And” between values parts separate entries of the source, which are not always exact repeats. Identical values can stand only once. Results filed as inconclusive are left out. The source holds several records for some structures; these can differ, active in one and inactive in another. The source made the active and inactive calls. The call rests on the fitted dose curve; in most records, active means well fitted inhibition curve with a large enough effect; inconclusive means small, poorly fitted or top-dose-only effect; inactive means flat fitted curve, though single readings scatter.

What was measured:
[1] = tested on: HEK293; experiment: Cytotoxic Profiling of Annotated Libraries Using Quantitative High-Throughput Screening (AID 1296008); settings: Five cell lines viability, CellTiter-Glo ATP luminescence, 48-72 h; max response: stronger effect = lower value
In short: (§1)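 Cytotoxicity was measured as CellTiter-Glo ATP luminescence, read after 10 min at room temperature. Compound treatment of the cells lasted 48 or 72 hr at 37 degrees Celsius in a qHTS format.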

[2] = tested on: HaCat; experiment: as above; settings: Five cell lines viability, CellTiter-Glo ATP luminescence, 48-72 h; max response: stronger effect = lower value
In short: as §1

[3] = tested on: KB-3-1; experiment: as above; settings: Five cell lines viability, CellTiter-Glo ATP luminescence, 48-72 h; max response: stronger effect = lower value
In short: as §1

[4] = tested on: NIH3T3; experiment: as above; settings: Five cell lines viability, CellTiter-Glo ATP luminescence, 48-72 h; max response: stronger effect = lower value
In short: as §1

[5] = tested on: HACAT; experiment: qHTS assay to identify novel small-molecules to repurpose for Merkel cell carcinoma treatment (AID 1296009); settings: MCC and control cell lines, CellTiter-Glo viability, 72 h; at 44.8 µM (top of the series) unless noted
In short: (§2)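 After compound transfer in DMSO, plates were kept 72 hr at 37 degree celsius. Luminescent ATP signal from CellTiter-Glo served as viability measure, normalized against DMSO and no-cell controls.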

[6] = tested on: MCC-13; experiment: as above; settings: MCC and control cell lines, CellTiter-Glo viability, 72 h; series mostly up to 46 µM
In short: as §2

[7] = tested on: MCC-26; experiment: as above; settings: MCC and control cell lines, CellTiter-Glo viability, 72 h; series mostly up to 46 µM
In short: as §2

[8] = tested on: MKL-1; experiment: as above; settings: MCC and control cell lines, CellTiter-Glo viability, 72 h; series mostly up to 46 µM
In short: as §2

[9] = tested on: MKL-2; experiment: as above; settings: MCC and control cell lines, CellTiter-Glo viability, 72 h; series mostly up to 46 µM
In short: as §2

[10] = tested on: CRL-7250; experiment: Cytotoxic Profiling of Annotated Libraries Using Quantitative High-Throughput Screening (AID 1296008); settings: Five cell lines viability, CellTiter-Glo ATP luminescence, 48-72 h; max response: stronger effect = lower value
In short: as §1

[11] = tested on: UISO; experiment: qHTS assay to identify novel small-molecules to repurpose for Merkel cell carcinoma treatment (AID 1296009); settings: MCC and control cell lines, CellTiter-Glo viability, 72 h; series mostly up to 46 µM
In short: as §2

[12] = tested on: NIH3T3; experiment: as above; settings: MCC and control cell lines, CellTiter-Glo viability, 72 h; at 44.8 µM (top of the series) unless noted
In short: as §2
Further: nearly all actives have a fitted effect of over 60% in size.
On the % scale 0 is the no-effect control and ±100 the full control effect; potency means the concentration at half of the fitted maximal effect.

CC1(C)CNc2cc(NC(=O)c3cccnc3NCc3ccncc3)ccc21
inactive: max response [1] -29.2% | outcome [2] | max response [3] 3.54% and 4.82% | max response [4] -1.33% | outcome [5] | Potency [6] | Potency [7] | Potency [8] | Potency [9]
active: Potency [1] 5.8 µM | Potency [4] 10.3 µM

CCC(C)N(C)C(=O)c1cc2ccccc2c(-c2ccccc2Cl)n1 (stereo not given)
inactive: max response [10] 0.969% | outcome [2] | max response [3] 3.08% | max response [4] -14% | outcome [5] | Potency [6] | Potency [7] | Potency [8] | Potency [9] | Potency [11]

O=C(C=Cc1ccc(/C=C/C(=O)Nc2ccc(C3=NCCN3)cc2)cc1)Nc1ccc(C2=NCCN2)cc1
inactive: outcome [10] | max response [2] -9.67% | outcome [3] | outcome [4] | Potency [6] | Potency [7] | Potency [8] | Potency [9] | outcome [12] | Potency [11]

C[C@]12CCC(=O)C=C1CC[C@@H]1[C@@H]2[C@@H](O)C[C@@]2(C)[C@H]1CC[C@]2(O)C(=O)CO
inactive: max response [10] 3.48% | max response [1] -3.59% | max response [4] 1.04% | Potency [6] | Potency [7] | Potency [8] | Potency [9] | Potency [11]

COCC(=O)NCC=Cc1ccc2ncnc(Nc3ccc(Oc4ccc(C)nc4)c(C)c3)c2c1
inactive: max response [4] -10.3% | Potency [7] | Potency [8]
active: Potency [10] 23.5 µM | Potency [1] 13.2 µM

Cc1cc([C@@H](C)Nc2ccccc2C(=O)O)c2nc(N3CCOCC3)cc(=O)n2c1
active: Potency [10] 3.82 µM | Potency [1] 19.1 µM | Potency [4] 12.1 µM | Potency [11] 34 µM
inactive: Potency [6] | Potency [8]

Cc1ccc(-n2nc(C(C)(C)C)cc2NC(=O)Nc2ccc(OCCN3CCOCC3)c3ccccc23)cc1
active: Potency [9] 18.8 µM
inactive and 23.7 µM (active): Potency [8]
inactive: max response [10] 1.93% and -9.63% | max response [2] -3.92% | outcome [2] | outcome [3] | max response [4] -5.48% | outcome [5] | Potency [6] | Potency [7]
